# High-throughput results (PubChem)
# This is one part of a sample in which hits are shown more often than they occur.
# VHR inh color – blocks the human dual specificity phosphatase VHR1 | P51452 | recombinant VHR phosphatase, colorimetric substrate read-out | inhibition, % at 20 µM | hit rate 0.7% among 50,000 | AID 1992; in the data active = inhibition above about 60%
# Target sequence (P51452 whole entry, looked up): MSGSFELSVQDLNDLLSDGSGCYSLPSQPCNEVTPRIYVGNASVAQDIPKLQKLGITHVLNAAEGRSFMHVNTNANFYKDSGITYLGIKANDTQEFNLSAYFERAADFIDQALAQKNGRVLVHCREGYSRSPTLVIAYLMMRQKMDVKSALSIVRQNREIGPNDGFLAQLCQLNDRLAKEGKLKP
# * marks the source's active call; other numbers are inactive results.
SMILES,VHR inh color
COc1ccc(/C=C/c2nc3ccccc3c(=O)n2-c2ccc(OC)cc2)cc1,-19.1
O=C1N=c2ccccc2=C1c1sc(Nc2cccc(O)c2)nc1O,-0.2
O=C1NC(=O)C(=Cc2ccc(-c3ccccc3C(=O)O)o2)C(=O)N1,9.1
O=C(Nc1cccc(NC(=O)c2ccc(Cl)cc2Cl)c1)c1cccc([N+](=O)[O-])c1,22.6
CN1C(=O)NC(=O)/C(=C\c2ccc(N3CCCC3)cc2)C1=O,1.7
Cc1cccc(C)c1OCC(=O)Nc1ccc(-c2nc3ccccc3[nH]2)cc1,-0.5
Cc1cccc(C(=O)Nc2c(C(=O)N(C)C)cnn2-c2ccccc2)c1,69.9*
Cc1cc(Br)c(-c2ccc(/C=C3/NC(=S)NC3=O)o2)cc1C,91.1*
COc1ccc(/C=C2\SC(=S)N(CCC(N)=O)C2=O)cc1,-7.6
O=C(Nc1cccc(Oc2ccc3c(c2)C(=O)N(c2ccccc2)C3=O)c1)c1cccc([N+](=O)[O-])c1,14.7
CCOC(=O)Nc1ccc(S(=O)(=O)Nc2ncccn2)cc1,-2.9
O=C1NC(=S)N/C1=C/c1ccc(-c2cccc(Cl)c2Cl)o1,-8.3
O=Cc1ccc(Oc2ncnc3ccccc23)cc1,97.2*
COc1ccc(S(=O)(=O)N(CC(=O)Nc2cccc(Cl)c2C)c2cc(C)cc(C)c2)cc1OC,-20.7
CC(=O)c1cccc(N=Cc2cc(Br)cc(Br)c2O)c1,-23.7
CCOC(=O)c1c2c(n(Cc3ccccc3)c1C)C(=O)C(=O)c1ccc(Br)cc1-2,-1.5
O=[N+]([O-])c1cccc(/C=N/Nc2nnc3c(n2)[nH]c2ccccc23)c1,-5.0
O=C(N[C@@H]1CSC/C1=N\O)c1ccccc1,-21.2
Cc1cc(Cl)ccc1NC(=O)COc1cc(C)c(Cl)c(C)c1,-2.0
COc1ccc(C(=O)NNC(=O)c2cccc(C)c2O)cc1OC,-43.5
O=C1/C(=C\c2ccccc2)SC(=S)N1CN1CCCCC1,1.7
O=C1C(=O)N(Cc2cccnc2)C(c2ccc(Cl)cc2Cl)/C1=C(\O)c1ccccc1 (stereo not given),-7.9
CCc1ccc(/C=C2\C(=O)NN(c3ccccc3)C2=O)cc1,-16.2
COc1ccc(C(=O)CSc2nc(N)cc(=O)[nH]2)cc1,13.1
COc1ccc(C2CC(=O)C3=C(C2)Nc2ccccc2N(C(C)=O)C3c2ccc(OC)c(OC)c2)cc1 (stereo not given),-0.4
SMILES,VHR inh color
COc1ccc(/C=C2\SC(=S)N(CCS(=O)(=O)O)C2=O)cc1,66.7*
CC1=C(C(=O)OC(C)C)C(c2ccccc2Br)CC(=O)N1 (stereo not given),101.5*
COc1cc(C2CC(=O)Nc3c2ccc2ccccc32)cc(OC)c1OC(C)=O (stereo not given),2.2
COc1cc(C2Nc3cc(C)c(C)cc3NC3=C2C(=O)CC(C)(C)C3)cc(Br)c1OC (stereo not given),1.5
CC1=C(C(=O)OC(C)C)C(c2cc(Br)ccc2F)CC(=O)N1 (stereo not given),102.4*
O=[N+]([O-])c1ccc(S(=O)(=O)N/N=C/c2ccc3c(c2)OCO3)cc1,-19.2
Cc1ccc(/C=C2\SC(=S)N(CCS(=O)(=O)O)C2=O)cc1,63.2*
CN1C(=O)NC(=O)/C(=C\c2ccc(C(=O)O)cc2)C1=O,-10.4
Cc1nc2cc(-c3cccc(Cl)c3)nn2c(C)c1Cl,-23.0
Cc1ccc(S(=O)(=O)c2cc(O)ccc2O)cc1,37.7
O=C1CCCc2oc3ccc(NS(=O)(=O)c4ccc(F)cc4)cc3c21,-1.0
COc1cc(/C=N/Nc2nn[nH]n2)ccc1O,-4.0
Cc1cc2c(nc3s/c(=C/c4ccccc4)c(=O)n32)c(Br)c1C,99.2*
Cc1c(C(=O)NCCO)c(-c2ccccc2)nn1-c1ccccc1,-2.0
C(=N\N=C(\Cc1nc2ccccc2[nH]1)c1ccccc1)/c1cccs1,-11.0
C=CCN1C(=O)/C(=C\c2ccc(C)o2)C(=O)NC1=S,43.1
C=CCOc1ccc(/C=C2/C(=O)NC(=S)N(CC=C)C2=O)cc1OCC,12.5
Fc1ccc(NC(=S)Nc2cccc3ccccc23)cc1,31.7
CCc1c(C)sc(NC(=O)c2ccc(Cl)cc2)c1C(N)=O,-6.3
CC1(C)c2ssc(=S)c2-c2ccccc2N1C(=O)CN1CCOCC1,97.3*
CCOc1ccc(N2C(=O)/C(=C/c3ccco3)C(=O)NC2=S)cc1,80.1*
Cc1ccccc1N1OC2C(=O)N(c3ccc(F)cc3)C(=O)C2C1c1ccccc1 (stereo not given),3.3
CCn1cc(/C=C2\C(=O)NC(=O)N(c3ccccc3)C2=O)c2ccccc21,-0.9
COc1ccc(C2CC(=O)C3=C(C2)Nc2ccccc2NC3c2ccc3ccccc3c2)cc1 (stereo not given),10.6
CC1=Cc2cc([N+](=O)[O-])ccc2OC12C=Cc1c(ccc3ccccc13)O2 (stereo not given),-8.0
SMILES,VHR inh color
Fc1cccc(Cl)c1Cc1noc(-c2ccccc2)n1,-31.1
O=C(Nc1ccc(Cl)cc1)/C(=C\c1cccnc1)NC(=O)c1ccccc1,1.8
O=C1N=C(N2CCCCC2)S/C1=C\c1ccc(F)cc1,1.3
O=C1CC(c2ccccc2)CC2=C1C(c1ccc(F)c(Br)c1)Nc1ccccc1N2 (stereo not given),-5.7
CCOc1ccc(N2C(=O)CC(N3CCC(C(N)=O)(N4CCCCC4)CC3)C2=O)cc1 (stereo not given),-35.5
O=C1CSC2=NCN(c3cccc(Cl)c3)CN12,1.2
CCc1c(C)sc(NC(=O)c2cccnc2)c1C(N)=O,-1.1
CCOC(=O)c1ccc(N2C(=O)C=CC2=O)cc1,48.7
CCOC(=O)C1=NNC(C(=O)c2ccccc2)C1c1ccc(Br)cc1 (stereo not given),0.4
O=C1N=c2ccccc2=C1c1sc(Nc2ccc(O)cc2)nc1O,57.8*
COc1ccc(C(NC(C)=O)c2c(OC(C)=O)ccc3ccccc23)cc1OC (stereo not given),-3.3
CC1CCN(c2ccc(C=C3C(=O)c4ccccc4C3=O)cc2[N+](=O)[O-])CC1,-33.5
Cc1cc(/C=C2\C(=O)NC(=S)N(c3ccc(Cl)cc3)C2=O)c(C)n1C,4.8
COC(=O)C1=C(C)NC(=O)CC1c1ccc(F)c(Br)c1 (stereo not given),-13.4
Cc1ccc(-c2ccc(C=C3C(=O)NC(=S)NC3=O)o2)c(Br)c1,22.4
C=CCN1C(=O)/C(=C\c2ccc(-c3cccc([N+](=O)[O-])c3)o2)C(=O)NC1=S,20.3
CCC(=O)N1c2ccccc2NC2=C(C(=O)CC(c3ccccc3)C2)C1c1ccc(OC)cc1 (stereo not given),102.6*
CCn1c(CCCO)nc2ccccc21,-5.1
Cc1cccc(N2CCN(C(=O)c3ccc(C(C)(C)C)cc3)CC2)c1C,1.4
OCc1nc2ccccc2n1Cc1ccccc1F,115.7*
COc1ccc(-c2cc(C(F)(F)F)n3ncc(C(N)=O)c3n2)cc1OC,13.0
CN1C(=O)C(=Cc2ccc(N(C)C)c(Br)c2)C(=O)N(C)C1=O,-18.3
COc1ccc(C2C3C(=O)N(c4ccc(Br)cc4)C(=O)C3N3CCCN23)cc1 (stereo not given),1.9
CCOC(=O)c1c(-c2ccc(C3CCCCC3)cc2)csc1N,-7.0
COC(=O)c1c(N)sc2c1CCCCCC2,-12.9
SMILES,VHR inh color
O=C(O)c1cc(NS(=O)(=O)c2ccccc2)cc(C(=O)O)c1,4.3
CCOc1cc(C2Nc3cc(C)c(C)cc3NC3=C2C(=O)CC(C)(C)C3)cc([N+](=O)[O-])c1O (stereo not given),117.5*
O=C(CN1CCCC1)NCC1COc2ccccc2O1 (stereo not given),14.2
Cc1ccc(N(CC(=O)NCCSc2ccc(Cl)cc2)S(=O)(=O)c2ccc(F)cc2)cc1,-10.5
Cc1ccc(/C=C2\SC(=S)N(CC(=O)O)C2=O)o1,26.8
COc1cccc(-n2c(/C=C/c3c(C)[nH]c4ccccc34)nc3ccccc3c2=O)c1,75.9*
O=C(NC(Cc1ccccc1)C(=O)Nc1ccccc1)OCc1ccccc1 (stereo not given),3.9
